Results on 32 molecules are retold here after ChEMBL document CHEMBL3433997, “St. Jude Leishmania screening dataset” (2016).

By inhibition is commonly meant the change of the read-out against control, counted positive when it falls.

What all share (format): functional
In experiment [1] the target is Solute carrier family 2, facilitated glucose transporter member 1 (Homo sapiens) (UniProt P11166). Nature of the experiment: ST_JUDE_LEISH: Cytotoxicity at 2uM final concentration against transgenic Leishmania Mexicana promastigotes LmGLUT1 that are glucose transport deficient and complemented with the human glucose transporter GLUT1. Activity is measured by DNA content using SYBR green in vitro.

For experiment [2], the target named is Hexose transporter 1 (Plasmodium falciparum) (UniProt O97467). In words: ST_JUDE_LEISH: Cytotoxicity at 2uM final concentration against transgenic Leishmania Mexicana promastigotes LmPfHT that are glucose transport deficient and complemented with the Plasmodium falciparum hexose transporter. Activity is measured by DNA content using SYBR green in vitro.
Experiment [3] has as its target Glucose transporter (Leishmania mexicana) (UniProt O61059). In words: ST_JUDE_LEISH: Cytotoxicity at 2uM final concentration against transgenic Leishmania Mexicana promastigotes LmGT2 that are glucose transport deficient and complemented with the L. Mexicana glucose transporter 2. Activity is measured by DNA content using SYBR green in vitro.

Chain of Solute carrier family 2, facilitated glucose transporter member 1 (Homo sapiens) (P11166 whole entry): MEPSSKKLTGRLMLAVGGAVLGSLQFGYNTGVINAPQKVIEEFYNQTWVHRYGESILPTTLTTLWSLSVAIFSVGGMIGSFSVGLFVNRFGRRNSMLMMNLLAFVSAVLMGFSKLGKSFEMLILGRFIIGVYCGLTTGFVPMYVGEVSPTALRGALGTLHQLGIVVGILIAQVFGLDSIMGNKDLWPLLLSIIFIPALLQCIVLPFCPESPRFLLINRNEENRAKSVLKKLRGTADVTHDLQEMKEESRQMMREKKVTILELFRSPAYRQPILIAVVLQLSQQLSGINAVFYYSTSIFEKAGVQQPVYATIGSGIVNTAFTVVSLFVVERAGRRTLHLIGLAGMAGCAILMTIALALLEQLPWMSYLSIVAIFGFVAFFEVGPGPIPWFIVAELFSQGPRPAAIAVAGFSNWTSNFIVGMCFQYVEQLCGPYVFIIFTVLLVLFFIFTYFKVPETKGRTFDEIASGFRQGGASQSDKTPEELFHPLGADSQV

Regarding `Nc1nc2c(ncn2COC(COCc2ccccc2)COCc2ccccc2)c(=O)[nH]1.Nc1nc2ncn(COC(COCc3ccccc3)COCc3ccccc3)c2c(=O)[nH]1`, the inhibition was -0.7% in experiment [1], -2% in experiment [2] and -0.45% in experiment [3].
With `O=C1C2C3SC(c4c3ccc3ccccc43)C2C(=O)N1c1ccccc1` (stereo unspecified), the inhibition is -0.44% in experiment [1], 0.31% in experiment [2] and -1.01% in experiment [3].
With `Cc1c(Cl)cccc1S(=O)(=O)N1CCCCC(c2ccc(C(F)(F)F)cc2)=N1`, the inhibition in experiment [1] is 0.39%; in experiment [2] it was 3.08%; in experiment [3], -0.52%.
`Nc1nc(N)c2c(ccc3c2ccn3CCCC2CCCNC2)n1` (stereo unspecified): the inhibition in experiment [1] is 0.22%; in experiment [2], -0.13%; in experiment [3] it was 1.44%.
In the case of `COc1ccc(C(=O)NC(c2ccc(Cl)cc2Cl)c2cc(Cl)c3cccnc3c2O)cc1` (stereo unspecified), the values for the inhibition in experiment [1], in experiment [2] and in experiment [3] were 0.87%, 3.16% and -1.58%, respectively.
For the molecule `COc1ccc2nc(N3CCNCC3)nc(NCCCc3ccccc3)c2c1`, the values for the inhibition in experiment [1], in experiment [2] and in experiment [3] were 5.1%, 2.65% and 0%, respectively.
Take `Cc1ccc(Nc2ccnc(Nc3ccc4c(c3)CS(=O)(=O)C4)n2)cc1O`: the figures for the inhibition in experiment [1], in experiment [2] and in experiment [3] were 2.49%, 3.19% and 4.14%, respectively.
The like results for `CC1(C)CN2CCCC2c2cc(NC(=O)/C=C/c3ccccc3Cl)ccc21` (stereo unspecified) were, in that order, 3.26%, 2.04% and 0.94%.
Regarding `COc1cc(Cc2cnc(N)nc2N)cc(OCCCCC2SC(=O)NC2=O)c1Br` (stereo unspecified), the figures for the inhibition in experiment [1], in experiment [2] and in experiment [3] were 6.08%, 4.54% and 5.43%, respectively.
The matching figures for `Cc1ccc(C(=O)NC2C(=O)NC2c2ccccc2)c(C)c1` (stereo unspecified): 3.72%, 4.84% and 2.37%.
The matching figures for `O=[N+]([O-])c1cccc(CNCC2CCN(Cc3ccc(-c4ccccc4)cc3)CC2)c1`: 3.06%, 2.39% and 0.56%.
For `CCOC(=O)c1ccc(NC(=O)NNC(=O)c2ccc(CCN3CCC(c4nc(COCC(F)(F)F)c(-c5ccc(F)cc5)o4)CC3)cc2)cc1`, the inhibition turned out to be 1.09% in experiment [1], 1.22% in experiment [2] and 0.84% in experiment [3].
As for `O=C(/C=C/c1ccc(Cl)c(Cl)c1)N1CCC(CN2CCC(c3c[nH]c4ccncc34)CC2)CC1`, the inhibition in experiment [1] was determined as 4.66%; in experiment [2], 5.47%; in experiment [3], 5.44%.
For the molecule `Cn1cnc(CCNC(=O)c2ccc(-c3cccc(-c4nc5ccccc5[nH]4)c3)cc2)c1`, the results for the inhibition in experiment [1], in experiment [2] and in experiment [3] were 0.8%, 0.81% and -1.62%, respectively.
The matching figures for `CN1CCN(c2ccc(Nc3nccc(-c4cnn5ncccc45)n3)cc2Cl)CC1`: 90.6%, 95.1% and 83.8%.
The matching figures for `COC(=O)c1c(C#N)c(OC)cc(O)c1CSC[C@H](Nc1nc(-c2ccc([N+](=O)[O-])cc2)cs1)C(=O)NCCN1CCCCC1`: -1.73%, 0.29% and -0.42%.
The like results for `Cc1nc(N)nc(N)c1-c1ccc(Cl)cc1` were, in that order, 3.05%, 2.21% and 2.37%.
Turning to `CC(=O)Nc1ccc(CN2CCC(NC(=O)c3cc(-c4ccc(N(C)C)cc4)cs3)C2)cc1` (stereo unspecified), the inhibition was 1.62% in experiment [1], 3.72% in experiment [2] and 4.39% in experiment [3].
For `O=C(NCCCCCN1CCC(c2c[nH]c3ccccc23)CC1)Nc1ccc(Cl)cc1Cl`, the inhibition in experiment [1] is 2.57%; in experiment [2], 2.01%; in experiment [3] it was 2.92%.
Take `O=c1cc(NCCCNCc2ccc(C(F)(F)F)cc2F)[nH]c2ccccc12`: the results for the inhibition in experiment [1], in experiment [2] and in experiment [3] were 2.19%, 0.29% and -0.34%, respectively.
Take `OC1CCCN(Cc2cccc(-c3ccc(-c4nc5cc(F)ccc5[nH]4)cc3)c2)C1` (stereo unspecified): the inhibition in experiment [1] is 4.24%; in experiment [2] it was 3.92%; in experiment [3], 4.6%.
The matching figures for `COc1cc2nccc(Nc3ccc4c(cnn4Cc4cccc(F)c4)c3)c2cc1OC`: 6.91%, 4.66% and 1.56%.
Turning to `CCCNCc1ccc(-c2ccc(CN(CCOC)C(=O)c3nn(-c4ccccc4)nc3C)cc2)nc1`, the figures for the inhibition in experiment [1], in experiment [2] and in experiment [3] were 4.16%, 1.87% and 1%, respectively.
`COc1ccc2c(c1)CCN(CCN1CCC(CNC(=O)c3ccc(-c4ccc(C#N)cc4)cc3)CC1)C2`: the inhibition in experiment [1] is -0.11%; in experiment [2], 1.19%; in experiment [3], 2.22%.
Turning to `CC(C)(C)CCN1CCC(NC(=O)c2ccc(-c3cccc(C(F)(F)F)c3)s2)CC1`, the inhibition amounted to 1.71% in experiment [1], 5.61% in experiment [2] and 3.83% in experiment [3].
Take `CC1(C)N=C(N)N=C(N)N1c1cccc(C(F)(F)F)c1`: the inhibition in experiment [1] is -1.8%; in experiment [2], -0.92%; in experiment [3], -3.44%.
Take `CCCNC[C@@H](O)[C@H](Cc1ccccc1)NC(=O)c1cc(NCC)cc(N2CCCC2=O)c1`: the inhibition in experiment [1] stood at 1.25%; in experiment [2], 2.29%; in experiment [3], 0.72%.
Consider `Cc1cccc2nc(-c3ccc(-c4ccc(CNCC5CCCO5)cc4)s3)[nH]c12` (stereo unspecified), for which the results for the inhibition in experiment [1], in experiment [2] and in experiment [3] were 1.99%, 2.71% and 1.98%, respectively.
The matching figures for `Cn1c(NC(=O)C2CCC(CNC(=O)c3ccc(O)c(-c4ccc(Cl)c(Cl)c4)c3)CC2)nc2ccccc21` (stereo unspecified): 0.88%, 0.39% and 0.36%.
Take `COc1cccc(NC(=O)Nc2cc(-c3ccc4[nH]ncc4c3)cc3c2CNC3=O)c1`: the inhibition was found to be 2.19% in experiment [1], 2.02% in experiment [2] and 1.68% in experiment [3].
In the case of `NC1CCCN(Cc2ccc(-c3ccc(-c4nc5ccccc5[nH]4)s3)cc2)C1` (stereo unspecified), the inhibition in experiment [1] worked out at 8.95%; in experiment [2] it was 5.92%; in experiment [3], 9.09%.
The like results for `O=C(/C=C/c1ccc(Cl)c(Cl)c1)N1CCC(CCCN2CCC(c3c[nH]c4ccccc34)CC2)CC1` were, in that order, 70.7%, 51.2% and -0.32%.
